Source: PubChem BioAssay (several laboratories)
Sampled rows, rich in hits. Any-hit rate of the full collection: about 0.61%.
RN4220 kill: kills Staphylococcus aureus RN4220 | S. aureus RN4220 growth, OD600, 16 h | inhibition, % (no concentration beside the values) | hit rate 0.33% among 330,000; in the data active means inhibition above about 85%;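 further: plate controls were untreated cells for no effect and reference antibiotic for full effect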
Mtb hypoxia inh: Mtb hypoxia fluorescent reporter inhibition. M. tuberculosis hypoxia-regulated fluorescent reporter, fluorescence. fluorescence inhibition, % (concentration not given with the values). hit rate 0.1% among 300,000; in the data active means fluorescence inhibition mostly above about 23%, no sharp cut-off; inactive means mostly below about 17%
Mtb betalactam: beta-lactam sensitization of Mtb H37Rv. hit rate 0.27% among 330,000. inhibition, % at 25 µM. M. tuberculosis H37Rv growth with meropenem, percent inhibition; call rule not given here;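 further: growth measured after seven days incubation then overnight dye step; 0% = bacteria only wells and 100% = bacteria with antibiotic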
ugtP null kill: growth inhibition of S. aureus ugtP deletion strain; AID 1259309; hit rate 0.54% among 330,000; S. aureus RN4220 ugtP deletion, OD600 growth, 16 h; growth inhibition, % (no concentration beside the values); in the data active means growth inhibition above about 68%;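 further: plate controls were untreated wells for no effect and antibiotic for full effect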
* marks the source's active call; other numbers are inactive results; ? = inconclusive; . = no result shown; ! = not confirmed by another sample.

SMILES	RN4220 kill	Mtb hypoxia inh	Mtb betalactam	ugtP null kill
O=[N+]([O-])c1ccc(N=Nc2c(Cl)cc(O)cc2Cl)cc1	100.2*	-5.1	98.9	98.6*
CCN1/C(=C/c2ccc3cc(C)cc(C)c3[n+]2CC)Sc2cc(C)ccc21	99.6*	.	.	99.6*
O=C1NC(=O)C(=Cc2ccc(Cl)cc2Cl)S1	90.8*	6.8	.	92.9*
Cc1cccc(C)c1NC(=O)CNC(=O)Cc1ccccc1[N+](=O)[O-]	9.8	-3.2	-4.3	4.3
O=C(NN=C1CCCc2ccccc21)C(c1ccccc1)c1ccccc1	0.0	5.2	.	-13.4
O=[N+]([O-])c1ccc(-c2nnc3n2CCCCC3)cc1	2.2	-0.9	?	3.1
COC(=O)NN=C(C)c1ccccc1Br	1.2	.	.	2.2
Cc1cccc(N2CCN(C(=O)c3ccc(CS(=O)Cc4ccc(Cl)cc4)o3)CC2)c1C (configuration not stated)	-3.1	11.2	6.5	69.0
CC(C)C(CN1CCCC1CN1C(N)=NCC1Cc1ccccc1)N1CC(Cc2ccccc2)N(CCc2ccc(Cl)c(Cl)c2)C1=N (configuration not stated)	100.8*	.	.	100.4*
C[n+]1ccccc1/C=C1\Sc2ccccc2N1CCO	0.2	3.8	-9.6	2.7
CC[n+]1c(C)sc2c3ccsc3ccc21	5.1	4.6	-3.1	4.9
CC1C(=NO)CC(c2ccccc2)N(C)C1c1ccccc1 (configuration not stated)	-2.9	10.7	.	3.8
CC(=O)OCC1=C(C(=O)O)N2C(=O)C(NC(=O)c3ccc(COc4c(C)cccc4Cl)o3)C2SC1 (configuration not stated)	95.5*	8.9	-1.1	100.0*
COc1ccc(CNc2nc3nc(C)c(Cl)c(=O)n3[nH]2)cc1	3.4	23.3*	99.2	9.6
C/C=C(/C)C(=O)O[C@@H]1c2c(ccc3ccc(=O)oc23)O[C@@H]1C(C)(C)OC(C)=O	.	.	-2.7	.
CC(C)CC(=O)NC(=S)Nc1ccccc1C(F)(F)F	1.4	2.9	4.0	71.0
C=CC[C@@H](CC(=O)N[C@@H](CO)Cc1ccccc1)C(=O)N[C@H](COC(=O)[C@@H](CC=C)Cc1ccc(F)cc1)Cc1c[nH]c2ccccc12	.	.	-4.7	.
O=C(NN=Cc1ccc2c(c1)OCO2)c1cc(-c2ccco2)nc2ccccc12	1.6	7.5	.	-3.2
Cc1nc(SCc2ccc(F)cc2)c2oc3ccccc3c2n1	10.3	.	7.0	-14.8
CCN(CC)c1ccc(/C=C/c2ccc3ccc(OC)cc3[n+]2CC)cc1	99.9*	.	91.6	98.7*
COc1ccc(/C=N/OCc2ccc(Br)cc2)c(OC)c1	.	.	51.4	.
CCCCCCCCCCCC1=C(O)C(=O)C=C(O)C1=O	99.5*	.	2.8	99.6*
C=CC1c2ccccc2N(S(=O)(=O)c2ccc(C)cc2)C(c2ccc(C(=O)OC)cc2)C1(C#N)C#N (configuration not stated)	11.2	10.4	.	-19.6
O=C(CNc1ccc2ccccc2c1)NN=Cc1ccccn1	0.0	10.4	.	-7.9
Cc1cccc([N+](=O)[O-])c1NC(=O)CN(Cc1ccccc1)Cc1ccccc1	1.5	10.2	8.7	99.0*
SMILES	RN4220 kill	Mtb hypoxia inh	Mtb betalactam	ugtP null kill
Fc1cccc(CON=Cc2c(-c3ccccc3)nc3ccc(Cl)cn23)c1	-4.4	37.6*	.	8.1
Cc1cc(C)c2c(c1)C(=NNC(=S)Nc1ccc(F)cc1)CCC2	0.1	.	.	4.3
C=CCC(CC(=O)NC(CO)Cc1ccccc1)C(=O)NC(COC(=O)C(CC=C)Cc1ccc(F)cc1)Cc1c[nH]c2ccccc12 (configuration not stated)	0.9	36.2*!	.	1.1
CC(=O)O/C(=C1\CC2C3CC=C4CC(OC(C)=O)CCC4(C)C3CCC2(C)C1=O)C(F)(F)F (configuration not stated)	99.9*	15.9	.	99.6*
CN(CC(=O)Nc1ccc(OC(F)(F)F)cc1)C(=O)c1ccc(N2CCCC2=O)cc1	1.8	29.6*	4.5	4.9
CC(=O)OCC1=C(C(=O)O)N2C(=O)C(NC(=O)c3ccc(COc4ccc(Cl)cc4)o3)C2SC1 (configuration not stated)	99.4*	10.8	-4.3	100.2*
CCn1nc(C)cc1C(=O)Sc1ccc(Cl)cc1Cl	23.7	-4.6	-2.3	95.9*
O=C(/C=C/c1ccc(S(=O)(=O)N2CCOCC2)cc1)NCCc1ccc(C(F)(F)F)cc1	-0.7	24.5*	-3.2	3.0
NC(=O)CC(NC(=O)OCc1ccccc1)C(=O)O (configuration not stated)	-0.3	.	-13.3	-10.1
CCn1cc(C(=O)O)c(=O)c2cc(F)c(N3CCN(C(=S)NC(=O)c4ccccc4C)CC3)cc21	99.9*	20.9	.	99.7*
Oc1ccc(C=NNc2ncc(Cl)cc2Cl)cc1	3.5	7.9	.	13.7
Cc1cccc(C=CC(=O)c2ccc([N+](=O)[O-])o2)c1	100.7*	.	.	100.4*
Cc1ccc(Cl)cc1NC(=O)C1CCCN(S(C)(=O)=O)C1 (configuration not stated)	2.0	-0.4	5.3	1.6
